Many of the other results were omitted from the sample, so hits are more common in it than they were.
HTT ATP protect: cytoprotection in Huntington HTT-Q103 PC12 cell model; PC12 HTT-Q103 induced, cytoprotection, ATP luminescence, 40 h; Potency, µM (titrated, usually from 56.4 µM), without a hit: cytoprotection (ATP increase), hits mostly activators; actives 0.14% (n = 230,000); AID 1471; further: potency means the concentration at half of the fitted maximal effect; % of control where 0% means no effect; nearly all actives have a fitted effect of over 45% in size
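PC12 cells with ecdysone-inducible HTT exon 1 Q103-GFP, induced with 100 nM tebufenozide and co-treated with library compounds in a dose series (1536-well, 1500 cells/well). Cytoprotection read as ATP content by ATPlite luminescence.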
HTT aggregate: inhibitors of mutant huntingtin aggregate formation in PC12 cells. PC12 HttQ103-GFP aggregates, Acumen cytometry, 40 h. Potency, µM (top dose mostly 46.1 µM), for inactives: at the top dose activity change, negative = inhibition, actives largely listed as inhibitors. actives 1.1% (n = 220,000). AID 1688; further: potency means the concentration at half of the fitted maximal effect; on the % scale 0 is the no-effect control and ±100 the full control effect; nearly all actives have a fitted effect of over 60% in size
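Quantitative HTS on tebufenozide-induced (100 nM) PC12 cells stably expressing polyQ103 Huntingtin exon 1–GFP. Reduction of bright GFP aggregates, detected by laser scanning cytometry after lysis, identified actives across the titration.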
PNC inhibitor: blocks assembly of the perinucleolar compartment; PC3M PTB-GFP, PNC prevalence imaging, 16 h; stronger effect = lower value; activity change (PNC), negative = inhibition, % at 10 µM; actives 3.1% (n = 140,000); AID 2417;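 active means readout at or below -70, meaning at least 70% loss of cells showing the perinucleolar compartment, a nuclear body marking cancer cells; inconclusive means readout between -30 and a set limit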;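 further: plate controls were DMSO wells for no effect and camptothecin positive control wells for full effect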
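Compounds are pinned in duplicate onto adhered PC3M cells stably expressing GFP-tagged PTB and incubated 16 h at 37 C. Cells are then fixed, nuclei stained with Hoechst, and PNC-positive cells counted.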
* = called active by the depositor; ? = inconclusive; . = no result given; ! = a repeat was not active; [ ] = dose if it differs, or a comment. Unless noted, the call rests on the fitted dose curve; in most records, active means well fitted curve in the direction sought with a large enough effect; inconclusive means small, poorly fitted or top-dose-only effect, or another doubt; inactive means no such curve, though single readings can be large; an effect the other way counts as inactive or inconclusive.

SMILES	HTT ATP protect	HTT aggregate	PNC inhibitor
CC(=O)Nc1ccc(S(=O)(=O)N(C)CCOCc2ccccc2)cc1	3%	11µM*	-1
COC(=O)C1=Nc2ccccc2/C1=C\c1c(O)n(-c2ccc(Br)cc2)c(=O)[nH]c1=O	.	13%	-124*
O=C1CN(O)C(c2ccccc2)=c2cc(Cl)ccc2=N1	0%	-2%	.
COC(=O)C1=Nc2ccccc2/C1=C\c1c(O)n(-c2ccc(OC)cc2)c(=O)[nH]c1=O	-20%	7%	67
Cn1cc(C(=O)NP(=O)(N2CCOCC2)N2CCOCC2)c2ccccc21	-22%	-4%	.
O=c1[nH]c(=S)n(-c2ccc(Cl)cc2)c(O)c1C=Nc1ccc(N2CCOCC2)cc1	-29%	?	.
Cc1cc(C)cc(N2C(=O)NC(=O)/C(=C\c3cccn3-c3ccc(Cl)cc3)C2=O)c1	-12%	-17%	?
CCN(CC)CCCC(C)N=C(c1ccccc1)c1c(O)n(C)c(=O)n(C)c1=O (stereo not drawn)	-5%	8%	17
N[C@@H](Cn1ccc(=O)n(Cc2ccc(C(=O)O)cc2)c1=O)C(=O)O	3%	.	.
COc1ccccc1-n1c(O)c(C=NCc2ccc3c(c2)OCO3)c(=O)[nH]c1=O	-3%[0.074 µM]	-6%	-107*
ON1C2CCCCC2N(O)C1c1ccccc1 (stereo not drawn)	10%	9%	38
Nc1cc(Cl)c2nonc2c1[N+](=O)[O-]	-15%[10 µM]	4.5µM*	?
O=c1[nH]c(=O)n(-c2ccccc2)c(O)c1/C=C1/C(c2ccccc2)=Nc2ccccc21	-27%[10 µM]	-15%	-91*
Cc1nc2sccc2c(=O)n1-c1ccccc1Cl	14%	-9%	55
Cc1cc(Br)ccc1N1C(=O)CC(=O)NC1=O	-3%[10 µM]	-23%	-13
c1ccc2c(CNC3CCCCC3)c[nH]c2c1	-122%	11µM*	6
CCOC(=O)N(CC)c1ccc(C(O)(C(=O)OCC)C(F)(F)F)cc1 (stereo not drawn)	-1%	-9%	9
CNC(=O)[C@@H]1C[C@H]1[C@@H](NP(=O)(c1ccccc1)c1ccccc1)c1ccccc1	-32%	.	.
Cc1cc(OCC(=O)NC2CCS(=O)(=O)C2)c2c3c(c(=O)oc2c1)CCC3 (stereo not drawn)	3%	18%	?
Cc1cc(C)cc(N2C(=O)NC(=O)/C(=C\c3cccn3-c3ccccc3)C2=O)c1	-3%[10 µM]	28µM*	?
O=C(O)[C@H]1C[C@@H]1[C@H](NP(=O)(c1ccccc1)c1ccccc1)c1ccccc1	-5%	-5%	-82*
CC(C)=CCC12CN3CCN(CC(C3)C1=O)C2	1%[0.074 µM]	-5%	-88*
O=C(O)c1ccccc1-c1c2cc(Br)c(=O)cc-2oc2[c]([Hg])c(O)c(Br)cc12	-323%	5µM*	.
CN(Cc1c[nH]c2ccccc12)C1CCCCC1	.	4%	20
O=C1NC(=O)N(Cc2ccc(F)cc2)C(=O)/C1=C\c1ccc([N+](=O)[O-])s1	-3%[10 µM]	-13%[9.22 µM]	.
SMILES	HTT ATP protect	HTT aggregate	PNC inhibitor
CN(C)C(=O)Oc1cccc(-c2cn3cc(Cl)ccc3n2)c1	-32%[10 µM]	-11%	?
COc1ccc(CCNCc2ccc(F)cc2)cc1OC	7%	16%	-106*
O=[N+]([O-])c1c(Cl)c(Cl)c(Cl)c(Cl)c1Cl	-22%	.	.
N#CCCn1cc(C(=O)Nc2ccc([N+](=O)[O-])cc2)c(-c2ccccc2)n1	12%[10 µM]	-2%[9.22 µM]	.
CCC(=NCCN1CCCCC1)c1c(O)n(C)c(=O)n(C)c1=O	6%	8%	8
O=C1NC(=O)C(CCc2ccncc2)(CCc2ccncc2)C(=O)N1Cc1ccccc1	0%[10 µM]	-2%[9.22 µM]	.
Cc1sc2ccccc2c1CC1=NCCN1	-29%	0%	.
CN1CCC2(CC1)NC(=O)C1=C(CN(C)CC1)N2	15%	-4%	42
c1ccc2c(CN3CCN(C4CCCCC4)CC3)c[nH]c2c1	-37%	-30%	9
c1ccc2c(CN3CCCCCCC3)c[nH]c2c1	-85%	13µM*	-13
O=C(N/N=C/c1c(O)n(CCc2ccccc2)c(=O)[nH]c1=O)c1ccccc1O	21%[10 µM]	12%[9.22 µM]	.
COC(=O)c1c(C)n(Cc2ccccc2)c2ccc(O)cc12	-5%[10 µM]	-2%[9.22 µM]	.
CCCCCCCCCCCCCCCC[n+]1ccccc1	-65%	16µM*	.
CC(=O)[O][Hg][c]1ccccc1	-360%	1.6µM*	.
CCn1nc(/C=C/c2ccccc2)nc2c(=O)n(C)c(=O)nc1-2	24%[10 µM]	22%[9.22 µM]	.
CCOc1ccc2nc(N3CCC(C(=O)N4CCC5(CC4)OCCO5)CC3)sc2c1	-41%	-27%	-103*
CC(=O)NC(Cc1ccc(N(CCCl)CCCl)cc1)C(=O)NC(CC(C)C)C(=O)O (stereo not drawn)	11%[10 µM]	5%[9.22 µM]	.
C[C@H]1CC[C@@H]2[C@@H](C)C(=O)O[C@H]3O[C@@]4(C)CC[C@H]1[C@@]32OO4	3%[40.3 µM]	.	.
C=C1[C@@H]2CC[C@H]3[C@@]4(C)C[C@@H](O[C@@H]5O[C@H](CO)[C@H](OS(=O)(=O)O)[C@@H](OS(=O)(=O)O)[C@@H]5OC(=O)CC(C)C)C[C@@H](C(=O)O)[C@H]4CC[C@@]3(C2)[C@H]1O	-5%[40.3 µM]	.	.
CCOC(=O)C(O)(c1ccc(N(CC)C(=O)OC)cc1)C(F)(F)F (stereo not drawn)	-2%[0.074 µM]	1.6µM*	?
CCOc1cc(-c2c(C#N)c(=O)[nH]c3c2c(C)nn3-c2ccc(F)cc2)ccc1O	1%	13µM*	8
O=C(CCCN1CCC2(CC1)C(=O)NCN2c1ccccc1)c1ccc(F)cc1	?	-7%	?
Oc1ccc(Cl)cc1Cl	3%	.	.
C[C@@H]1OC=C2[C@@H](O)[C@H]3O[C@H]3C(=O)[C@@]23[C@H]1[C@H]1C2=C([C@@H](O)[C@H]4O[C@@H]4C2=O)[C@@H]3O[C@@H]1C	5.6µM*	.	.
CC[C@H]1C(=O)OC[C@H]1Cc1cncn1C	-1%[10 µM]	.	.
SMILES	HTT ATP protect	HTT aggregate	PNC inhibitor
c1ccc2c(c1)OC[C@@H](C1=NCCN1)O2	5µM*!	.	.
COc1ccc(OCC(=O)N2CCN(C(C)C)CC2)cc1	4%[10 µM]	1%	-100*
Cc1ccc(S(=O)(=O)N2CCCC2c2cccnc2)cc1 (stereo not drawn)	3%[10 µM]	8%[9.22 µM]	.
O=C(Nc1ccc2ccccc2c1)N1C[C@H]2C[C@@H](C1)c1cccc(=O)n1C2	10%[10 µM]	-10%[9.22 µM]	.
COc1ccc(OC)c(-n2c(O)c(/C=C3\C(C)=Nc4ccccc43)c(=O)[nH]c2=O)c1	0%[10 µM]	22%[9.22 µM]	.
COc1cccc(-n2c(O)c(C=NCc3ccc4c(c3)OCO4)c(=O)[nH]c2=O)c1	-1%	10%	-6
CCc1ccc2nc(N3CCC(C(=O)N4CCC5(CC4)OCCO5)CC3)sc2c1	-81%	-10%	.
O=C1CN=C(c2ccccc2)c2oc3ccc(Br)cc3c2N1	-13%[10 µM]	10%	?
CCOP(=O)(Cc1ccc(C(=O)CC)o1)OCC	-4%[10 µM]	-2%[9.22 µM]	.
O[C@@H]1CCCN2C[C@@H](O)[C@@H](O)C12 (stereo partly drawn)	-23%	.	.
O=P(NS(=O)(=O)c1ccccc1)(Oc1ccccc1)Oc1ccccc1	10%	-7%	30
NNP(=O)(CC(=O)c1ccccc1)c1ccccc1 (stereo not drawn)	-4%[10 µM]	0%[9.22 µM]	.
COc1cccc(OC)c1C1=NCC(=O)Nc2c1oc1ccc(Br)cc21	-59%[10 µM]	?	-119*
CCCCCCC[n+]1ccc(-c2cc[n+](CCCCCCC)cc2)cc1	0.89µM*!	?	?

Compound activity deposited in PubChem by National Center for Advancing Translational Sciences (NCATS).
